Screening data: PubChem BioAssay, The Scripps Research Institute Molecular Screening Center
SRC3 TRFRET art: TR-FRET detection interference compounds, artefact control for PPARgamma SRC-3 recruitment agonists, biochemical, TR-FRET ratio; TR-FRET artefact counter-screen, PPARgamma/SRC-3 format; stronger effect = higher value; TR-FRET ratio at 8 µM; 99,000 tested, 0.39% active
PPARg SRC2 recr: agonists of PPARg-SRC-2 recruitment, primary screen, biochemical, HTS | PPARgamma LBD-SRC-2 recruitment | 200,000 tested, 0.34% active | Peroxisome proliferator-activated receptor gamma (Homo sapiens), P37231 | activation, % at 8 µM | AID 1032, 2008; in the data active = activation above about 22%;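 also: 0% = vehicle and 100% = reference agonist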
TR-FRET SRC-2 ct: TR-FRET signal artefacts, primary screen, artefact control for PPARgamma SRC-2 agonist project, biochemical; AID 1049, 2008; 200,000 tested, 0.4% active; TR-FRET ratio at 8 µM; TR-FRET artefact counter-screen; stronger effect = higher value
SRC1 TRFRET art: TR-FRET detection interference compounds, primary screen, artefact control for PPARgamma SRC-1 recruitment agonists, biochemical, TR-FRET emission ratio. TR-FRET detection artefact counter-screen; stronger effect = higher value. TR-FRET ratio at 8 µM. 99,000 tested, 0.34% active. AID 1051, 2008; in the data active = TR-FRET ratio above about 2300
PPARg SRC1 recr: PPARgamma agonists recruiting SRC-1 coactivator, primary screen, biochemical. PPARgamma-SRC-1 coactivator recruitment biochemical assay. activation, % at 8 µM. 200,000 tested, 0.41% active. AID 631, 2007; in the data active = activation above about 19%;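 also: 0% = DMSO and 100% = reference agonist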
PPARg SRC-3 ag: PPARgamma agonists recruiting SRC-3 coactivator, primary screen, biochemical. biochemical PPARgamma/SRC-3 coactivator recruitment assay. activation, % at 8 µM. 200,000 tested, 0.26% active. AID 731, 2007; in the data active = activation above about 23%;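 also: 0% = DMSO and 100% = reference agonist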
PPARg SRC2 conf: agonists of PPARgamma SRC-2 coactivator recruitment, confirmation, biochemical, HTS. activation, % at 8 µM. shares compounds with PPARg SRC-3 ag. 790 tested, 52% active. biochemical SRC-2 recruitment by PPARgamma; in the data active = activation above about 22%;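 also: 0% = vehicle alone and 100% = reference agonist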
PPARg SRC1 ag: PPARgamma agonists recruiting SRC-1 coactivator, confirmation, biochemical. shares compounds with PPARg SRC-3 ag. PPARgamma–SRC-1 coactivator recruitment biochemical assay. activation, % at 8 µM. 790 tested, 43% active. AID 1300, 2008; in the data active = activation above about 20%;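 also: 0% = vehicle wells and 100% = reference agonist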
PPARg SRC3 conf: PPARgamma-driven SRC-3 coactivator recruitment agonists, confirmation, biochemical; 790 tested, 29% active; biochemical PPARgamma-SRC-3 coactivator recruitment, agonist mode; shares compounds with PPARg SRC-3 ag; activation, % at 8 µM; in the data active = activation above about 24%;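 also: 0% = vehicle wells and 100% = reference agonist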
The depositor's hits bear a star; / = not tested or not shown. Sampled rows, rich in hits. Any-hit rate of the full collection: about 0.9%. Rule as the data show it, unless noted: active = TR-FRET ratio above about 2000; inactive = the rest.

SMILES | SRC3 TRFRET art | PPARg SRC2 recr | TR-FRET SRC-2 ct | SRC1 TRFRET art | PPARg SRC1 recr | PPARg SRC-3 ag | others
COc1ccc(-n2c(C)cc(C(=O)C[N+]34CCN(CC3)CC4)c2C)cc1 | 1676 | 2 | 1466 | 1906 | -4 | 2
COc1ccc(C(=O)C23CN4CN(CN(C4)C2)C3)cc1 | 1554 | 3 | 1613 | 1575 | -6 | -6
CN1/C(=C\C=C\C2=[N+](C)c3ccc4ccccc4c3C2(C)C)C(C)(C)c2ccccc21 | / | 84* | 3050* | / | 42* | 70* | PPARg SRC2 conf=49*;PPARg SRC1 ag=39*;PPARg SRC3 conf=37*
N#Cc1ccccc1Cn1cc(C(=O)c2ccccc2F)c2ccccc21 | 1482 | 2 | 1644 | 1704 | 4 | 1
O=C1Nc2ccccc2/C1=C/c1cnc[nH]1 | / | 17 | 1808 | / | 12 | 33*
COc1ccc(NP(=O)(Oc2ccccc2OC)Oc2ccccc2OC)cc1 | 1523 | 5 | 1429 | 1612 | 16 | 27* | PPARg SRC2 conf=11;PPARg SRC1 ag=25*;PPARg SRC3 conf=20
CC(NC(=O)Cc1cccc2ccccc12)C(=O)N1CCC(=O)CC1 (stereo not given) | 1643 | -6 | 1628 | 1922 | -1 | -2
Cc1ccccc1-n1c(O)c(C=Nc2ccc(N(C)C)cc2)c(=O)[nH]c1=O | / | 23* | 2050* | / | 15 | 26* | PPARg SRC2 conf=7;PPARg SRC1 ag=10;PPARg SRC3 conf=5
Cn1c(=O)cc(SCC(=O)N2CCC3(CC2)OCCO3)c2ccc(Cl)cc21 | / | 73* | 2539* | / | 50* | 79* | PPARg SRC2 conf=28*;PPARg SRC1 ag=19;PPARg SRC3 conf=20
COC(=O)C(=O)N1CC2(C)CNCC(C)(C1)C2=O | 1530 | 5 | 1340 | 1803 | -6 | 3
